In PubChem BioAssay AID1159580 (chemical genetic matrix, 2015):
Values joined by “and” are separate entries in the source; they are usually repeats but may differ in a detail not shown here. Equal values may be shown once. The whole screen tested about 5,500 compounds, of which about 2,000 (36%) were called active. About 18% were inconclusive and are not listed. Rule as the data show it: active = normalized growth mostly below about 0.91 (no sharp cut-off); inconclusive = no clear call, values can overlap the other calls; inactive = mostly above about 0.92. The list shows a part of the results.

Assay: chemical genetic growth profiling, strain panel (AID 1159580);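 also: tested at 20 µM; growth read once vehicle control cultures reached saturation at 30 °C; 1 = growth at the plate median or of vehicle wells; lower values mean less growth of the strain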
Conditions: S. cerevisiae deletion strains, growth OD

Measured: normalized growth

CCCCCC(O)C1C(=O)OC(C)C(O)/C=C/C=C/C=C/C=C/C=C(\C)C(O)CC(O)CC(O)CC(O)CC(O)CC(O)CC1O (configuration not stated)
inactive: locus YAL013W, strain DEP1, hits give low values 1.01 | locus YAL021C, strain ccr4, hits give low values 1.01 | locus YAL026C, strain drs2, hits give low values 0.994 | locus YAL030W, strain snc1, hits give low values 0.985 | locus YBL061C, strain skt5, hits give low values 0.982 | locus YBR009C, strain hhf1, hits give low values 0.996 | locus YBR021W, strain FUR4, hits give low values 1.02 | locus YBR023C, strain chs3, hits give low values 0.989 | locus YBR171W, strain sec66, hits give low values 0.982 | locus YBR229C, strain ROT2, hits give low values 1.01 | locus YBR231C, strain swc5, hits give low values 0.992 | locus YBR279W, strain paf1, hits give low values 0.993 | locus YCL011C, strain gbp2, hits give low values 1 | locus YCL016C, strain dcc1, hits give low values 0.986 | locus YCL029C, strain bik1, hits give low values 1.03 | locus YCL061C, strain MRC1, hits give low values 0.992 | locus YCL069W, strain vba3, hits give low values 0.993 | locus YCR088W, strain abp1, hits give low values 0.993 | locus YDL005C, strain med2, hits give low values 0.995 | locus YDL035C, strain GPR1, hits give low values 1.02 | locus YDL040C, strain nat1, hits give low values 0.99 | locus YDL074C, strain BRE1, hits give low values 1.01 | locus YDL101C, strain DUN1, hits give low values 1.01 | locus YDL134C, strain PPH21, hits give low values 1.01 | locus YDL185W, strain tfp1, hits give low values 1.03 | locus YDL192W, strain arf1, hits give low values 1.04 | locus YDR001C, strain nth1, hits give low values 0.983 | locus YDR069C, strain doa4, hits give low values 0.996 | locus YDR101C, strain arx1, hits give low values 1.02 | locus YDR137W, strain rgp1, hits give low values 1.01 | locus YDR150W, strain NUM1, hits give low values 1.02 | locus YDR159W, strain sac3, hits give low values 0.96 | locus YDR162C, strain NBP2, hits give low values 1.02 | locus YDR195W, strain ref2 0.96 | locus YDR297W, strain sur2, hits give low values 1.01 | locus YDR318W, strain mcm21, hits give low values 1.03 | locus YDR334W, strain swr1, hits give low values 0.986 | locus YDR335W, strain msn5, hits give low values 0.985 | locus YDR388W, hits give low values 1.03 | locus YDR392W, strain spt3, hits give low values 0.937 | locus YDR502C, strain sam2, hits give low values 1.01 | locus YEL003W, strain gim4, hits give low values 0.993 | locus YEL037C, strain rad23, hits give low values 1.02 | locus YEL061C, strain CIN8 (second series), hits give low values 0.98 | locus YEL061C, strain CIN8, hits give low values 1 | locus YER015W, strain faa2, hits give low values 0.991 | locus YER016W, strain bim1, hits give low values 0.986 | locus YER110C, hits give low values 1.02 | locus YER111C, strain swi4, hits give low values 0.996 | locus YER155C, strain BEM2 (second series), hits give low values 0.976 | locus YER155C, strain BEM2, hits give low values 1.02 | locus YER167W, strain BCK2, hits give low values 1.04 | locus YFR010W, strain ubp6, hits give low values 0.984 | locus YGL078C, strain dbp3, hits give low values 1.01 | locus YGL086W, strain mad1, hits give low values 1.03 | locus YGL167C, strain pmr1, hits give low values 0.984 | locus YGL173C, strain kem1, hits give low values 0.993 | locus YGL227W, strain vid30, hits give low values 0.989 | locus YGL240W, strain doc1, hits give low values 0.981 | locus YGL248W, strain PDE1, hits give low values 1.01 | locus YGL253W, strain hxk2, hits give low values 1 | locus YGR078C, strain PAC10, hits give low values 1 | locus YGR135W, strain pre9, hits give low values 1.02 | locus YGR229C, strain SMI1, hits give low values 1.02 | locus YGR252W, strain gcn5, hits give low values 1.04 | locus YHR013C, strain ard1, hits give low values 0.966 | locus YHR027C, strain rpn1, hits give low values 0.994 | locus YHR030C, strain SLT2, hits give low values 1.01 and 0.963 | locus YHR079C, strain IRE1 (second series), hits give low values 1.02 | locus YHR079C, strain IRE1, hits give low values 0.959 | locus YHR094C, strain hxt1, hits give low values 1.02 | locus YHR129C, strain ARP1, hits give low values 1 | locus YHR142W, strain chs7, hits give low values 1.01 | locus YHR200W, strain rpn10, hits give low values 1.02 | locus YIL066C, strain RNR3, hits give low values 1.01 | locus YIL073C, strain SPO22, hits give low values 1.12 | locus YIL125W, strain kgd1, hits give low values 1.03 | locus YIR030C, strain dcg1, hits give low values 1.02 | locus YJL092W, strain hpr5, hits give low values 0.985 | locus YJL095W, strain BCK1 (second series), hits give low values 0.988 | locus YJL095W, strain BCK1, hits give low values 1.01 and 0.975 | locus YJL115W, strain asf1, hits give low values 0.991 | locus YJL129C, strain trk1, hits give low values 0.976 | locus YJL134W, strain LCB3, hits give low values 1.01 | locus YJL154C, strain vps35, hits give low values 0.985 | locus YJL164C, strain tpk1, hits give low values 1 | locus YJL166W, strain qcr8, hits give low values 0.997 | locus YJL168C, strain set2, hits give low values 1.02 | locus YJL187C, strain SWE1 (second series), hits give low values 1 | locus YJL187C, strain SWE1, hits give low values 0.995 | locus YJR043C, strain POL32, hits give low values 1.03 | locus YJR066W, strain TOR1, hits give low values 0.939
